We go through six compounds from PubChem BioAssay.

The structures appear in SMILES notation. Values joined by “and” are separate entries in the source; they are usually repeats but may differ in a detail not shown here. Equal values may be shown once. Records with an inconclusive call do not appear. For some assays here: Results with a measured potency or affinity are listed apart. Active and inactive are the calls of the source. Unless noted, no rule for the calls is given here.

Test [1] addresses 6-phosphogluconate dehydrogenase, decarboxylating (Homo sapiens) (UniProt P52209). The test can be described thus: 6PGD enzyme inhibitors, primary screen, biochemical, human, recombinant enzyme, NADPH absorbance (AID 1159550;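 active = at least 20% inhibition of 6-phosphogluconate dehydrogenase activity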). The note with it: recombinant 6PGD, NADPH absorbance 341 nm; at 10 µM; stronger effect = higher value.
A short description of test [2]: differential killing of epithelial or mesenchymal cells, primary screen, imaging, PC-3E GFP, TEM4-18 mCherry, co-culture (AID 1345086;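 active = compounds killing one labelled cell type while sparing the other, by normalised counts and ratio limits, not self-fluorescent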;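 as to all read-outs here: cells exposed to compound for 72 h before imaging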;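 as to red/green cell ratio (normalised): normalised mesenchymal count divided by normalised epithelial count so high means epithelial killing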). As to conditions: imaging cell counts, at 1 µM; for red/green cell ratio (normalised): actives lie on both sides.
In test [3] the test system is Aerobactin synthetase IucA (Klebsiella pneumoniae hvKP1). The test is described as follows: Biochemical IucA enzyme inhibition primary screen of the Spectrum library (AID 1346200).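 Also: 100% = wells without compound and 0% = wells lacking enzyme.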 The note with it: malachite green pyrophosphate, A620, at 8 µM, stronger effect = lower value.
Test [4] in a line: polyglutamine-triggered caspase-3 activation inhibitors, cell-based (AID 1583). As to conditions: polyglutamine-induced caspase-3 activation, cell assay; stronger effect = higher value;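 tested at 10 µM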.
Test [5] is described as follows: suppressors of polyQ aggregation in yeast, 75Q-TubU reporter (AID 1593). As to conditions: Yeast 75Q polyglutamine aggregation reporter.
Test [6] is described as follows: rescue of polyQ-huntingtin neuronal dysfunction in worms, whole organism, C. elegans mechanosensory neurons, N-terminal huntingtin (AID 1599). The note with it: touch response, stronger effect = higher value.
Test [7] is described as follows: inhibitors of mitochondrial cytochrome c release, biochemical, purified mitochondria (AID 1603).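 Also: mouse liver mitochondria challenged with calcium chloride; signal normalized to the plate average as 100%.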 As to conditions: stronger effect = lower value.
Test [8] is described as follows: inhibitors of polyQ protein aggregation (AID 1604). The note with it: polyglutamine-induced protein aggregation inhibition assay; stronger effect = higher value; tested at 2.5 µM.
Test [9] can be described thus: enhancers of glutamate uptake in motor neurons, MN-1 cell line (AID 1612).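 Also: tested at 1 µM final; 0% = mean of DMSO vehicle wells on each plate; positive means more glutamate uptake than control and negative means less.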 The note with it: MN-1 motor neuron cells, stronger effect = higher value.
Test [10] in a line: reducers of polyQ inclusions in PC12 cells, cell-based, NGF-treated PC12, GFPQ80 (AID 1614).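 Also: lower means fewer inclusions and 0 means no inclusions at all.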 As to conditions: PC12 NGF-treated GFP-polyQ80 inclusion reduction.
Test [11] is described as follows: suppressors of polyglutamine aggregation in yeast, 75Q-TubH (AID 1616). As to conditions: S. cerevisiae 75Q-TubH polyglutamine aggregation suppression; stronger effect = higher value.
A short description of test [12]: circadian clock period modulators, cell-based, LOPAC library, luminescence reporter (AID 2774).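 Also: values are relative to mean of DMSO wells on each plate.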 The note with it: circadian reporter cells, at 7 µM, actives lie on both sides.
Test [13] is described as follows: liver-stage malaria parasite growth inhibition, primary screen, cell-based, HepG2, luciferase luminescence, HepG2 viability (AID 624349; in the data active = parasite load remaining mostly below about 12%, no sharp cut-off; inactive = mostly above about 10%;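 also: 100% = mean of DMSO negative control wells on the same plate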). As to conditions: P. berghei liver stage in HepG2, luciferase luminescence, concentration not given here; parasite load remaining: stronger effect = lower value; viability: measured here: HepG2 viability without parasites.
Test [14] in a line: sensitizers of A549 cells to miR-34 induction, primary screen, imaging, A549 dox-inducible miR-34, nuclei and caspase counts (AID 1347080;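 active = compounds whose cell count with miR-34 switched on is under 0.7 times the count with it off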). As to conditions: A549 miR-34 inducible, Hoechst nuclei count, 48 h.
Test [15] concerns the target Mitogen-activated protein kinase 7 (Homo sapiens) (UniProt Q13164). The test is described as follows: ERK5 transactivation activators in reporter cells, primary screen, cell-based, HTS (AID 1508626;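 active = luciferase signal above three times the same-plate solvent-only control wells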;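 also: luciferase driven by Gal4-ERK5 fusion binding five Gal4 sites before minimal TATA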). The note with it: HeLa Gal4-ERK5 transactivation, 18 h, at 5 µM, stronger effect = higher value.
Test [16] can be described thus: viability rescue of complex I mutant cybrids, primary screen, cell-based, galactose medium, ATP luminescence (AID 1645843;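 active = z-score of at least 1.8 in each of two replicates, scored against plate mean and spread of sample wells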;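 also: positive z means more ATP and so rescue of galactose-driven cybrid death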). The note with it: complex I mutant cybrid cells, 72 h, stronger effect = higher value.
Test [17] addresses ATP-dependent translocase ABCB1 (Homo sapiens) (UniProt P08183). The test can be described thus: MDR1 (ABCB1) efflux transporter inhibition, cell-based (AID 377; in the data active = fluorescence slope change above about 50%). As to conditions: MDR1-expressing cells, fluorescent substrate accumulation slope; stronger effect = higher value; concentration not given here.
Test [18] is described as follows: hESC survival regulators, cell-based (AID 493140).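 Also: cells exposed to compounds for four days before counting.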 As to conditions: human embryonic stem cell survival screen; stronger effect = higher value.
In test [19] the target is NAD(+) hydrolase SARM1 (Homo sapiens) (UniProt Q6SZW1). The test is described as follows: SARM1 TIR NADase inhibitors, cell lysate, NAD-Glo luminescence (AID 1508614;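 active = compound whose remaining NAD level is above about 45 nM, limit read from the data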;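 also: higher remaining NAD means stronger inhibition of SARM1 NADase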). The note with it: SAM-TIR HEK293T lysate NADase, at 1 µM, stronger effect = higher value.
Setting [20] is: counts scaled to control wells, 1 = unselective.
The mark [21] stands for this setting: measured here: epithelial PC-3E GFP cell survival.
Where [22] appears, read: measured here: mesenchymal TEM4-18 mCherry cell survival.
Setting [23] is: stronger effect = lower value, cell number ratio, induced over uninduced.
Where [24] appears, read: measured here: relative caspase fold change +Dox/-Dox.
Setting [25] is: measured here: total cells with miR-34 induction, stronger effect = lower value.
Where [26] appears, read: measured here: total cells without miR-34 induction.

As usually defined, the inhibition is the drop in the measured response relative to a control, in per cent. Broadly, the viability is a read-out of living cells in per cent, often relative to untreated cells.

Sequence of 6-phosphogluconate dehydrogenase, decarboxylating (Homo sapiens) (P52209 whole entry, looked up): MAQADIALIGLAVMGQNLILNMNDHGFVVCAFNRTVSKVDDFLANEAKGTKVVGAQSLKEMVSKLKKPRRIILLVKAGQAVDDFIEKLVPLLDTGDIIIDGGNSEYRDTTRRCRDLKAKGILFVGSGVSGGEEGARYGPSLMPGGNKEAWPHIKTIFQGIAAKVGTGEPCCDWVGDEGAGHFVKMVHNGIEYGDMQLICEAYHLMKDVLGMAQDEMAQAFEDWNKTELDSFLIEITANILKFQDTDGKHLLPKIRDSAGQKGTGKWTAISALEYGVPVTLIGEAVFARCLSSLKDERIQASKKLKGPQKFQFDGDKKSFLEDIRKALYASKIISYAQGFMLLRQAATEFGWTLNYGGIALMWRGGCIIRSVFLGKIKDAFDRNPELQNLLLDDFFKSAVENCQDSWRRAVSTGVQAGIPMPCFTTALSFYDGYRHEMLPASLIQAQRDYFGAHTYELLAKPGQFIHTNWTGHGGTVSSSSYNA
Sequence of Mitogen-activated protein kinase 7 (Homo sapiens) (Q13164 whole entry, looked up, the tested form may be a part): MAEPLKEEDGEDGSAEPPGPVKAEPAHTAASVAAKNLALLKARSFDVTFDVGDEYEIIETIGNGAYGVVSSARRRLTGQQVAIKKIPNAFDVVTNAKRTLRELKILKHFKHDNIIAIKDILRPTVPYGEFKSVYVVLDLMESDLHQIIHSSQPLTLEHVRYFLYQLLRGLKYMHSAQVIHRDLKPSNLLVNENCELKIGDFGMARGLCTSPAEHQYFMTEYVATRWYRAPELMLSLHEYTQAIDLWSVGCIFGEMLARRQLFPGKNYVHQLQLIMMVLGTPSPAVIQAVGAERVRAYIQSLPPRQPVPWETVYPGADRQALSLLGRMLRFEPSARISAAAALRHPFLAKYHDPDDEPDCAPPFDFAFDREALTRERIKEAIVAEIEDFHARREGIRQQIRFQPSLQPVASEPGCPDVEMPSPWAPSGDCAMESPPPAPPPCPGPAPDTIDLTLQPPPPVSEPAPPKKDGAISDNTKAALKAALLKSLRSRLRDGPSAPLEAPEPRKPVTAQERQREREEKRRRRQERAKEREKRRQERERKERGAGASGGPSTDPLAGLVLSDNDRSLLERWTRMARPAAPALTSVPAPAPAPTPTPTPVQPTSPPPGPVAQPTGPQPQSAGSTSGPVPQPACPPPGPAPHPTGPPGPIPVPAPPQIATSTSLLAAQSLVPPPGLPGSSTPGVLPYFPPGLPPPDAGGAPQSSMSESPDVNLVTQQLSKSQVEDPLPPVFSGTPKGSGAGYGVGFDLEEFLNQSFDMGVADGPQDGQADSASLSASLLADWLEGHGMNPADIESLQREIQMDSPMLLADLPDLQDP
Sequence of ATP-dependent translocase ABCB1 (Homo sapiens) (P08183 whole entry, looked up): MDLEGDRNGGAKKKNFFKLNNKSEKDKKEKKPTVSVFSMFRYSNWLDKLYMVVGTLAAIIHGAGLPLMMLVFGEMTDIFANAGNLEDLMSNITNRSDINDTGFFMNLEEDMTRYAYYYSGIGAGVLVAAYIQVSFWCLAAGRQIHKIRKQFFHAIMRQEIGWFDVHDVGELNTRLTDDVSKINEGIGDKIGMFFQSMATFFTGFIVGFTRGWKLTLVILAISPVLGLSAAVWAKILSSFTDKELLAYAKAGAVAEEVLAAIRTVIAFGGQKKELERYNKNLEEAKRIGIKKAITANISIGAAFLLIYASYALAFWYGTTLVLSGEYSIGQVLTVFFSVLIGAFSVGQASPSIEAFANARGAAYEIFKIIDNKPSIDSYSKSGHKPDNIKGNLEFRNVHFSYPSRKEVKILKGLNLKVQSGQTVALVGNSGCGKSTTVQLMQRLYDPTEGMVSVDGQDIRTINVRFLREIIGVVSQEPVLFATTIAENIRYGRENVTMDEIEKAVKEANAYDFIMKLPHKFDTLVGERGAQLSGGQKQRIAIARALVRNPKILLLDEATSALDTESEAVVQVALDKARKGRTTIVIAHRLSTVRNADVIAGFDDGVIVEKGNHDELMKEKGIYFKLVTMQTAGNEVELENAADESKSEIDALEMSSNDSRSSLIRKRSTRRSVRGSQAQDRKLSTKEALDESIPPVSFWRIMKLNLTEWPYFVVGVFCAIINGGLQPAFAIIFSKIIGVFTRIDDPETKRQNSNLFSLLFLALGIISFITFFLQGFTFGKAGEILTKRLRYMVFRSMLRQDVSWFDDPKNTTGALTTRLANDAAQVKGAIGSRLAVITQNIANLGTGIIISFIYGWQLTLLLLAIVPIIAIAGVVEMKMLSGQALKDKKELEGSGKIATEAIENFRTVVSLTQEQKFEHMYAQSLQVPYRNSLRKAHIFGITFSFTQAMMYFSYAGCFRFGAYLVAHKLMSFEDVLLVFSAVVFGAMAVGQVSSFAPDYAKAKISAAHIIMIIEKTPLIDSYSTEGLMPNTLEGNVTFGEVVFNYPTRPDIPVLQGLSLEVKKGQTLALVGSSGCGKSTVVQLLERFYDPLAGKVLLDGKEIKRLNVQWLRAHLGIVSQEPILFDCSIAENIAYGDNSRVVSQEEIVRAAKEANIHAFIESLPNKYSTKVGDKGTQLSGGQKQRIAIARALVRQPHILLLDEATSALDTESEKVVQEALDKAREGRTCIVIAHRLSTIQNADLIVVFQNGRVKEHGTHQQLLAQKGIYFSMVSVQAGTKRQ
Sequence of NAD(+) hydrolase SARM1 (Homo sapiens) (Q6SZW1 whole entry, looked up): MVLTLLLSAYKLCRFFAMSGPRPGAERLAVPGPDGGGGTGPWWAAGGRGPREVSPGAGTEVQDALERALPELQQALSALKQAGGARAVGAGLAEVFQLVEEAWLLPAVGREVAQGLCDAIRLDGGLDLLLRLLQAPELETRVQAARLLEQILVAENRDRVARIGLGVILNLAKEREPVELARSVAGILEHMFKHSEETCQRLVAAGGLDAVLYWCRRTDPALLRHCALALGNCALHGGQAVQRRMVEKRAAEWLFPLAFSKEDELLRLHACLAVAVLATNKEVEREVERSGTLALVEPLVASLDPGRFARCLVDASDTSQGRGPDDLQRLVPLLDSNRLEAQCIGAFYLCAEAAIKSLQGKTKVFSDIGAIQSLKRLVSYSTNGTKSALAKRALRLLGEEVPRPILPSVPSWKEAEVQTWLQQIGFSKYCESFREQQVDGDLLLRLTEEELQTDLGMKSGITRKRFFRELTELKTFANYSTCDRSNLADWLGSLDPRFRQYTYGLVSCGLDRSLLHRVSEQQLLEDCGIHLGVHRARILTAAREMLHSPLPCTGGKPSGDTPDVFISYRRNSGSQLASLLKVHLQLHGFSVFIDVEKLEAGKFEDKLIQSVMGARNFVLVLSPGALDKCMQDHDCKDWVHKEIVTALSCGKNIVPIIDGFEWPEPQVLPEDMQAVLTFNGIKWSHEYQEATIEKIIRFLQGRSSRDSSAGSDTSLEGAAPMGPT

Regarding `O=C(O)CCCOc1ccc(Cl)cc1Cl`, the inhibition in [1] is -17.1% (inactive). Further, the red/green cell ratio (normalised) in [2] (setting [20]) was 0.77 (inactive). Also, the normalised cell number is 1.36 in test [2] (setting [21]) and 1.05 in [2] (setting [22]). The activity remaining in test [3] is 103% (inactive).

Regarding `O=C1C(Cl)=C(Cl)C(=O)C(Cl)=C1Cl`, the inhibition in test [1] is 3.96% (inactive). Further, the red/green cell ratio (normalised) in test [2] was 1.04 (inactive). Further, the normalised cell number in test [2] (setting [21]) was determined as 1; in test [2] (setting [22]), 1.04. For the same compound, the activity remaining in test [3] is 100% (inactive).

Consider `NC(N)=NOCC[C@H](N)C(=O)O`, for which the inhibition in [4] is 10.5%; in [1], 12.8% (inactive). The same compound registered a score in test [5] of 1.23. Besides, the rescue above control in test [6] was -6.04. Further, the cytochrome c release ratio in [7] was 1.27. Besides, the inhibition of aggregation in [8] was found to be 85.9%. For the same compound, the glutamate uptake change in [9] turned out to be 11.4%. Moreover, the inclusion score in [10] turned out to be 2. The compound further displayed an aggregation suppression score in [11] of 1.39. In addition, the period change in [12] is -0.04 h (inactive). Further, the parasite load remaining in [13] was 114% (inactive) and 105% (inactive). The viability in [13] is 112% and 68.7%. The red/green cell ratio (normalised) in test [2] is 1.04 (inactive). For the same compound, the normalised cell number in test [2] (setting [21]) amounted to 0.91; in test [2] (setting [22]) it was 0.95. The activity remaining in test [3] was 113% (inactive). The fold change in test [14] (stronger effect = lower value) is 1.01 (inactive); in test [14] (setting [23]) it was 0.827 (inactive); in test [14] (setting [24]), 1.39 and 1.69. Besides, the cell count in [14] (setting [25]) was 9120 and 8920; in test [14] (setting [26]), 8990 and 10800. Further, the luciferase signal in test [15] was 84 AU (inactive). In addition, the z-score in test [16] was 0.085 (inactive).

In the case of `O=C1c2ccccc2-c2cccc3cccc1c23`, the inhibition in test [1] was -2.36% (inactive). In addition, in [2] (setting [20]), the red/green cell ratio (normalised) is 0.82 (inactive). In addition, the normalised cell number in test [2] (setting [21]) was found to be 1.23; in test [2] (setting [22]) it was 1.01. Moreover, the activity remaining in test [3] was 106% (inactive). Also, the luciferase signal in [15] was 64 AU (inactive).

For `CC1=NCCc2c1[nH]c1cc(O)ccc21`, the fluorescence slope change in test [17] was 159% (active). For the same compound, the values for the inhibition in test [4] and in test [1] were -45.7% and -14.9% (inactive), respectively. The score in test [5] turned out to be 0.81. This compound also came in with a rescue above control in test [6] of 0.94. In [7], the cytochrome c release ratio stood at 0.72. Moreover, in [8], the inhibition of aggregation is 14.3%. Moreover, in test [9], the glutamate uptake change worked out at 13.4%. The same compound came in with an inclusion score in test [10] of 2. Besides, in [11], the aggregation suppression score is 1.24. Further, the survival in [18] is 17.3 (inactive). Besides, the parasite load remaining in test [13] was 47.1% (inactive) and 63.7% (inactive) and 58.9% (inactive). In test [13], the viability is 102% and 67.4% and 76.2%. For the same compound, the red/green cell ratio (normalised) in test [2] is 0.98 (inactive). Further, the normalised cell number in test [2] (setting [21]) is 1.01; in [2] (setting [22]) it was 0.99. Also, in test [3], the activity remaining was 98.9% (inactive). In addition, the results for the fold change in test [14] (setting [23]) and in [14] (setting [24]) were 0.845 (inactive) and 1.99, respectively. Further, the cell count was 8870 in [14] (setting [25]) and 10500 in test [14] (setting [26]). The luciferase signal in [15] was 64 AU (inactive).

As to `CCOP(=S)(OCC)Oc1nc(Cl)c(Cl)cc1Cl`, the inhibition in test [1] is -10.3% (inactive). For the same compound, the red/green cell ratio (normalised) in test [2] was 0.91 (inactive). The normalised cell number was 0.9 in test [2] (setting [21]) and 0.82 in test [2] (setting [22]). Besides, the activity remaining in test [3] was 79.3% (inactive). Also, the fold change in test [14] (stronger effect = lower value) is 0.887 (inactive); in test [14] (setting [24]) it was 1.26. In addition, the results for the cell count in [14] (setting [25]) and in test [14] (setting [26]) were 8030 and 9060, respectively. Also, the remaining NAD in test [19] is 10 nM (inactive).
